Results: the supplement of paper PMC11001985
A number with no mark means an inactive call.

compound: C#CCNC(=O)CCSSCCC(=O)NCCc1ccc(C=O)c(C=O)c1; experiment: lysine labeling ratio R10:1 (500 µM / 50 µM probe), SILAC-ABPP in living cells; higher = lower intrinsic lysine reactivity toward the probe, active = 2 or less; settings: HeLa; probe concentrations 500 vs 50 µM
How it was run: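 In PBS at room temperature, living HeLa cells grown with SILAC light or heavy labels were treated with 50 µM or 500 µM of an alkyne-tagged, disulfide-linked lysine probe, with label swaps in both directions. Analysis was by LC-MS/MS on a TIMS-TOF Pro after click to biotin-azide, neutravidin capture and DTT release. For each lysine, R is the median across forward and reverse replicates of the filtered median high-probe/low-probe MS1 peptide ratio, capped at 20.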

Sequence of UniProt P05783 (P05783 whole entry): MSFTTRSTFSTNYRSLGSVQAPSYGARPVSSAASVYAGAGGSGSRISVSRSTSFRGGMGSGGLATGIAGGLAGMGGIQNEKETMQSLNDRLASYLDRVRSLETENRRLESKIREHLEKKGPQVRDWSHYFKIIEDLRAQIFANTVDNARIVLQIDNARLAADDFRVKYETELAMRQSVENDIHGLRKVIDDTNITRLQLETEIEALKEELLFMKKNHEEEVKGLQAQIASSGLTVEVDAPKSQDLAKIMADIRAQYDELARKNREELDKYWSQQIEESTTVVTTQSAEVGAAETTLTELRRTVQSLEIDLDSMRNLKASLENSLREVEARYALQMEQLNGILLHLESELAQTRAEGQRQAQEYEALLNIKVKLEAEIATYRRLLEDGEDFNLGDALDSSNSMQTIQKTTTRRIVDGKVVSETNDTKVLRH
Sequence of UniProt Q16363 (Q16363 whole entry): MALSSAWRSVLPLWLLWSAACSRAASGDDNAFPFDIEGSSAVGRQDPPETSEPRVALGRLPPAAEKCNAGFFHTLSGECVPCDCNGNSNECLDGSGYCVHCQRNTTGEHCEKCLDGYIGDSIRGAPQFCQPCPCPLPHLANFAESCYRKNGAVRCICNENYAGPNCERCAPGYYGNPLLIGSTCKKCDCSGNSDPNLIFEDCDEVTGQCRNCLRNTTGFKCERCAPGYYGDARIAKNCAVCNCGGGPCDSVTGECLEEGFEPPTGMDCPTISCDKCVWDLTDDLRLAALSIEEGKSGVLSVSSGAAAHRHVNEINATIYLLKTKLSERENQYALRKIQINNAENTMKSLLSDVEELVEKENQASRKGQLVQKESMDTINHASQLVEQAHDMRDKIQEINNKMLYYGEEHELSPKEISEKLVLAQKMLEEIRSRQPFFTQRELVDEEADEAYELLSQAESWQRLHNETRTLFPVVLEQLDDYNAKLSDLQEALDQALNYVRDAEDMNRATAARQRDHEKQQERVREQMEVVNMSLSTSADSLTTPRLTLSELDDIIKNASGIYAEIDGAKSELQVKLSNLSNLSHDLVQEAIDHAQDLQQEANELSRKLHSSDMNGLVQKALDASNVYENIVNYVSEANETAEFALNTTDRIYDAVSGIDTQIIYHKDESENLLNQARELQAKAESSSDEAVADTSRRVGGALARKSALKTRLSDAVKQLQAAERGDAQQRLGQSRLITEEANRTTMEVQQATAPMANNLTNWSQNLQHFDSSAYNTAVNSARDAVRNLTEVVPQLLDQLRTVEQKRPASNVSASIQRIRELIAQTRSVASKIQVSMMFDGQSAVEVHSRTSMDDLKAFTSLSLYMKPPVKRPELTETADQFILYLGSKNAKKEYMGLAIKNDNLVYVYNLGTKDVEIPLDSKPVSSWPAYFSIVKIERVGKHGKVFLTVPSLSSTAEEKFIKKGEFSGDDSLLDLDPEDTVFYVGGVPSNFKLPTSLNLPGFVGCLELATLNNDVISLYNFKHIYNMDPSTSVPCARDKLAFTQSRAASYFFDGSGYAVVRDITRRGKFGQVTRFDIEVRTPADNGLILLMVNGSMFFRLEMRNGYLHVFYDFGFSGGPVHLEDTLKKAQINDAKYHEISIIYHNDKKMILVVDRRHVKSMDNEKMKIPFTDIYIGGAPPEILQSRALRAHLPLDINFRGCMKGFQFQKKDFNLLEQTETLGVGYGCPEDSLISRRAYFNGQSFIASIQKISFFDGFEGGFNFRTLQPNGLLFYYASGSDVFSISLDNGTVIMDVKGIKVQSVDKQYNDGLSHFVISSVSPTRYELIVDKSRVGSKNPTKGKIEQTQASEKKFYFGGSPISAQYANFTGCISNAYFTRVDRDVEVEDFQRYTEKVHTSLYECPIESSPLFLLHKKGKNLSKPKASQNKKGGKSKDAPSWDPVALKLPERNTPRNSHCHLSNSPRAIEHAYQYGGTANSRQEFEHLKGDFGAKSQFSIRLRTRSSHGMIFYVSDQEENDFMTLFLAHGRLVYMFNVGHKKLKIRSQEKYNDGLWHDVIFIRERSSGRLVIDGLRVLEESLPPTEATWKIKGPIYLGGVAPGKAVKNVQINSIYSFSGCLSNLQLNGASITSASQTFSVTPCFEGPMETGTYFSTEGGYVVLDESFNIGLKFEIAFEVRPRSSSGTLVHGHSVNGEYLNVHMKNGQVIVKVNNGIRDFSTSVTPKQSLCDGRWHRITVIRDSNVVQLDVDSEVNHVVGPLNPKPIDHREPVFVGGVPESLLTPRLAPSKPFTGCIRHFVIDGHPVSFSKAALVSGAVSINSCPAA
Sequence of UniProt Q9UHN6 (Q9UHN6 whole entry): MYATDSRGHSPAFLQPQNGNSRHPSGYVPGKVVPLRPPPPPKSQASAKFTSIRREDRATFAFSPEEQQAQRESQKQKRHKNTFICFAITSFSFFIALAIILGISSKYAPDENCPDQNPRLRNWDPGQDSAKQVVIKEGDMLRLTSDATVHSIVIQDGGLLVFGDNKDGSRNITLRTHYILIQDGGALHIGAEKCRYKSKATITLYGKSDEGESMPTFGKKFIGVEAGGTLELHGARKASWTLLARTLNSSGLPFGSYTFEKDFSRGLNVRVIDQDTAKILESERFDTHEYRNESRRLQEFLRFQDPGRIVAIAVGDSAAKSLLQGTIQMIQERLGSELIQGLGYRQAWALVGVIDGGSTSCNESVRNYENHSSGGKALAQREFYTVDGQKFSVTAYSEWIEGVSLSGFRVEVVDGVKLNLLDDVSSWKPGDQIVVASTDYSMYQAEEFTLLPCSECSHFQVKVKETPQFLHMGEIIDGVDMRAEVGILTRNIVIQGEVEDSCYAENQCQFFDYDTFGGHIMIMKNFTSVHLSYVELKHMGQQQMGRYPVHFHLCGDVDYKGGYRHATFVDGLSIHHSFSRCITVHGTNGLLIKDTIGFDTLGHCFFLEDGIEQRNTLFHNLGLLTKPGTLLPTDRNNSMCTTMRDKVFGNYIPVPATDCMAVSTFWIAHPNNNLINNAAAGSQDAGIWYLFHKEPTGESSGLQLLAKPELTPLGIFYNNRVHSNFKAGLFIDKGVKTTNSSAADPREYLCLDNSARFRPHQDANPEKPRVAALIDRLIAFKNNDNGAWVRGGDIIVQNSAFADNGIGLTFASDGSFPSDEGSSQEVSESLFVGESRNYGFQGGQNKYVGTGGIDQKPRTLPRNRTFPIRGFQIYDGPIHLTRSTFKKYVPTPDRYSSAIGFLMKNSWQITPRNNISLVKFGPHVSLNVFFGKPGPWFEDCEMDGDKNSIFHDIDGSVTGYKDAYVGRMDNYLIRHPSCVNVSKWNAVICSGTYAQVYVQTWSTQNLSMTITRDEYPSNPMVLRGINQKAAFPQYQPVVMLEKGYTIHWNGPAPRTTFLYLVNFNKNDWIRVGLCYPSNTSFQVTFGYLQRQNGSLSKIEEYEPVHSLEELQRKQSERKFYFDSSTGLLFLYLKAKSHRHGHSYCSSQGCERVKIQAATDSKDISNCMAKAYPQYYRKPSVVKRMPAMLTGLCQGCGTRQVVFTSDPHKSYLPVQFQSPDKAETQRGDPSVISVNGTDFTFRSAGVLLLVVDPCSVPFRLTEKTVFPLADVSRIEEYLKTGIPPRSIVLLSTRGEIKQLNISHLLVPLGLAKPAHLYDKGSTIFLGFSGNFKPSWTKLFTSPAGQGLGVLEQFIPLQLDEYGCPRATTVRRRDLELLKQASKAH
Sequence of UniProt P48643 (P48643 whole entry): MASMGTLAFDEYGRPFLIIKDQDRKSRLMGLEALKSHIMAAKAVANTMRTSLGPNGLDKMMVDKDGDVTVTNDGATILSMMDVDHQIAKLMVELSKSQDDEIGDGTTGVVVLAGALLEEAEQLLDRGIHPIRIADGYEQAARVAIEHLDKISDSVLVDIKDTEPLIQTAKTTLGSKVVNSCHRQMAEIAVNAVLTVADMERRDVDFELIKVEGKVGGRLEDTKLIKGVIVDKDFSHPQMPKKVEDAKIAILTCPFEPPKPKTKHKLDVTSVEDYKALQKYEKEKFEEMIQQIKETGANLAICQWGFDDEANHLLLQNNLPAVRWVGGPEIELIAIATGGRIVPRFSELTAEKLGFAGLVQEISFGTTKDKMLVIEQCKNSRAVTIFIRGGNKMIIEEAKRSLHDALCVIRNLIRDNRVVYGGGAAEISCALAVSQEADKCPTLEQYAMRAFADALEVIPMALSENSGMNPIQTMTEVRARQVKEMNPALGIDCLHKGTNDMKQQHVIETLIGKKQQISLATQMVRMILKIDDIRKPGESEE
Sequence of UniProt P26599 (P26599 whole entry): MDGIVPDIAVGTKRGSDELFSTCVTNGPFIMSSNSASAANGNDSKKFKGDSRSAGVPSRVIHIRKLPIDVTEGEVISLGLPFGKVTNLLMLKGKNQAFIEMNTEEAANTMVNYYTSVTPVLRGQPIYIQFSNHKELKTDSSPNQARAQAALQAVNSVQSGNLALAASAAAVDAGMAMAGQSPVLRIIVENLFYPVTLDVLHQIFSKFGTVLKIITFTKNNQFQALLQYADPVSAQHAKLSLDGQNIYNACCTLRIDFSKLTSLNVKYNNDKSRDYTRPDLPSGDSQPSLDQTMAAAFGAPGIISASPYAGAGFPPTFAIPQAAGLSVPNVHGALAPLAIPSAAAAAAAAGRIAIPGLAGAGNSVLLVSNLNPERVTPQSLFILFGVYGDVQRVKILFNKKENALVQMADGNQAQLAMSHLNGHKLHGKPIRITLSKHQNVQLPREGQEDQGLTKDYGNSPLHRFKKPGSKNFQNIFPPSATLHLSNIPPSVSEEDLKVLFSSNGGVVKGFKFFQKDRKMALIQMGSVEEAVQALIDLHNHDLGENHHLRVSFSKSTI
Sequence of UniProt P47756 (P47756 whole entry): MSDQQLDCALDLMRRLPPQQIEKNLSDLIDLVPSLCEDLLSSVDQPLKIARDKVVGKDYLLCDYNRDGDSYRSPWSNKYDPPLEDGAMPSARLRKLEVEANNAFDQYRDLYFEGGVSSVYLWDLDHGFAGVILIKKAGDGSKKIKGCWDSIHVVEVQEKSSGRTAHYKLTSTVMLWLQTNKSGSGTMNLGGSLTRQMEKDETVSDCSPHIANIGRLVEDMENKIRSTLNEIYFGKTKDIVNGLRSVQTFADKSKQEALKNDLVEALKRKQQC

| Target | lysine labeling ratio R10:1 |
| --- | --- |
| PTBP1 (lysine site: K271) (UniProt P26599) | 2.72 |
| UniProt P62913 (lysine site: K159) | 2.96 |
| UniProt P16144 (lysine site: K662) | 1.57 (active) |
| MSN (lysine site: K360) (UniProt P26038) | 2.83 |
| CCT4 (lysine site: K29) (UniProt P50991) | 1.71 (active) |
| UniProt P05787 (lysine site: K11) | 6.14 |
| SLC12A7 (lysine site: K393) (UniProt Q9Y666) | 3.46 |
| AHNAK (lysine site: K134) (UniProt Q09666) | 1.99 (active) |
| MYH9 (lysine site: K613) (UniProt P35579) | 1.78 (active) |
| SERPINH1 (lysine site: K217) (UniProt P50454) | 1.17 (active) |
| UniProt P08727 (lysine site: K265) | 3.48 |
| UniProt Q16363 (lysine site: K717) | 0.58 (active) |
| SPTBN1 (lysine site: K1939) (UniProt Q01082) | 3.41 |
| OSBPL5 (lysine site: K446) (UniProt Q9H0X9) | 1.7 (active) |
| HSPA8 (lysine site: K251) (UniProt P11142) | 1.57 (active) |
| TM9SF2 (lysine site: K495) (UniProt Q99805) | 4.38 |
| UniProt Q9UHN6 (lysine site: K856) | 0.771 (active) |
| UniProt O94991 (lysine site: K280) | 1.34 (active) |
| CPM (lysine site: K135) (UniProt P14384) | 0.991 (active) |
| FLNB (lysine site: K681) (UniProt O75369) | 2.09 |

| Target | lysine labeling ratio R10:1 |
| --- | --- |
| CDCP1 (lysine site: K592) (UniProt Q9H5V8) | 3.49 |
| LAMA5 (lysine site: K1940) (UniProt O15230) | 1.65 (active) |
| KRT18 (lysine site: K119) (UniProt P05783) | 6.22 |
| UniProt P62316 (lysine site: K18) | 2.06 |
| LAMB1 (lysine site: K158) (UniProt P07942) | 1.78 (active) |
| EDIL3 (lysine site: K444) (UniProt O43854) | 3.53 |
| UniProt O60245 (lysine site: K310) | 2.88 |
| CAPZB (lysine site: K57) (UniProt P47756) | 1.35 (active) |
| LAMC1 (lysine site: K1258) (UniProt P11047) | 1.54 (active) |
| KRT18 (lysine site: K426) (UniProt P05783) | 9.55 |
| UniProt P60660 (lysine site: K98) | 3.79 |
| UniProt Q9NYQ6 (lysine site: K316) | 3.81 |
| IDH2 (lysine site: K384) (UniProt P48735) | 3.48 |
| FLNA (lysine site: K338) (UniProt P21333) | 3.9 |
| CCT5 (lysine site: K399) (UniProt P48643) | 2.73 |
| UniProt O60462 (lysine site: K755) | 2.55 |
| GANAB (lysine site: K269) (UniProt Q14697) | 2.12 |
| EZR (lysine site: K162) (UniProt P15311) | 0.7 (active) |
| SPTAN1 (lysine site: K2078) (UniProt Q13813) | 4.25 |
| UniProt P62277 (lysine site: K43) | 7.76 |
